MARV entry inh: blocks Marburg virus binding to or entry into cells. Marburg virus pseudotyped entry inhibition, cell reporter. Potency, µM (doses to about 37.8 µM), without a hit: at the top dose activity change, negative = inhibition, usual class: inhibitors. 300,000 tested, 1.8% active. AID 540276; calls by dose curve; tested in HEK293 cells; further: potency means the concentration at half of the fitted maximal effect
HCV inh: blocks hepatitis C virus; Huh7.5.1 HCVcc-Cre infection, luciferase reporter, 44 h; Potency, µM (titrated, usually from 41.8 µM), without a hit: at the top dose activity change, negative = inhibition, hits mostly inhibitors; 340,000 tested, 3.4% active; AID 651820; active means well fitted inhibition curve with a large enough effect; inconclusive means small, poorly fitted or top-dose-only effect, or another doubt; inactive means no such curve, though single readings can be large or run the other way; further: potency means the concentration at half of the fitted maximal effect
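1,000 cells/well; 4 h culture; + compound; + HCVcc-Cre (~0.5 moi); 44 h; luciferase substrate, RT 15 min; read 15 sec.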
VACV Venus inh: vaccinia inhibition (Venus reporter) | 330,000 tested, 0.46% active | Potency, µM (titrated, usually from 36.5 µM), for inactives: at the highest dose activity change, negative = inhibition, hits mostly inhibitors | Vaccinia virus Venus reporter expression, fluorescence | AID 720580; calls by dose curve; tested in A549 cells; further: potency means the concentration at half of the fitted maximal effect; nearly all actives have a fitted effect of over 30% in size
Lassa entry inh: blocks Lassa virus binding to or entry into cells. Lassa virus pseudotype entry inhibition, cell reporter. Potency, µM (titrated, usually from 37.9 µM), for the others: top-dose activity change, negative = inhibition, hits mostly inhibitors. 300,000 tested, 1.2% active. AID 540256; calls by dose curve; tested in HEK293 cells; further: potency means the concentration at half of the fitted maximal effect; nearly all actives have a fitted effect of over 50% in size
VACV mCherry inh: vaccinia inhibition (mCherry reporter). 310,000 tested, 0.63% active. Vaccinia virus mCherry reporter infection, fluorescence. Potency, µM (titrated, usually from 36.5 µM), for inactives: at the top dose activity change, negative = inhibition, actives largely listed as inhibitors; calls by dose curve; tested in A549 cells; further: potency means the concentration at half of the fitted maximal effect; nearly all actives have a fitted effect of over 35% in size
HCMV antiviral: blocks human cytomegalovirus replication; HFF cells, HCMV-luciferase reporter, 72 h; hits give low values; activity change, negative = inhibition, % at 57.5 µM; AID 1259415; 410,000 tested, 4.5% active; in the data active means activity change below about -60%; inconclusive means no clear call, values can overlap the other calls; inactive means above about -39%
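Two compound doses tested in HFFs infected with HCMV-luciferase, MOI 1 PFU/cell, 72 h at 37C. Lysate luminescence read with OneGlo; data normalized against buffer-only and 10uM Salinomycin inhibitor controls.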
* marks the source's active call; other numbers are inactive results; [ ] = dose if it differs, or a comment. The list is not random: actives were taken first. Their share in the collection is about 7.8%. On the % scale 0 is the no-effect control and ±100 the full control effect.

For Cc1occc1C(=O)Nc1cccc(-c2nc(CNC(=O)c3ccc(N4CCCCC4)cc3)c(C)o2)c1 the results were VACV Venus inh -2.7% and VACV mCherry inh -10.0%.
CCNC(=O)c1c(NC(=O)c2nc(S(=O)(=O)CC)ncc2Cl)sc2c1CCCC2 was read as MARV entry inh 1.7%[46.1 µM], VACV Venus inh 0.2%[7.34 µM], Lassa entry inh 7.94µM*, VACV mCherry inh -0.7%[7.34 µM] and HCMV antiviral -101.2*.
For Cc1ccc(NC(=O)C2CCN(c3nc4ccccc4[nH]3)CC2)cc1Cl the results were VACV Venus inh -17.6%, Lassa entry inh -18.9%[46.1 µM], VACV mCherry inh inactive and HCMV antiviral 0.0.
For Cc1cc(NC(=O)CSc2nc(=O)cc(N)n2-c2ccc(Cl)cc2)no1 the results were MARV entry inh -1.2%[46.1 µM], HCV inh 11.5%, VACV Venus inh -10.4%, Lassa entry inh -3.6%[46.1 µM], VACV mCherry inh inactive and HCMV antiviral -64.5*.
`Cc1ccc(S(=O)(=O)NCc2ccc(N3CCN(C(=O)OC(C)(C)C)CC3)cc2)cc1` gave MARV entry inh -13.1%[46.1 µM], HCV inh inconclusive, VACV Venus inh -4.7%, Lassa entry inh -14.7%[46.1 µM], VACV mCherry inh -12.0% and HCMV antiviral -67.7*.
C[C@@H]1CC[C@H]2C(=O)N(CC3CCCCC3)C[C@H](O)CN2[C@@H]1c1ccc(Br)cc1 was read as MARV entry inh -0.3%[14.2 µM].
Screening CCOc1ccc(-c2nc(SCC(=O)Nc3cc(F)ccc3F)n3[nH]c(=O)cc3n2)cc1 returned VACV Venus inh -10.8%, Lassa entry inh -19.1%[46.1 µM], VACV mCherry inh -11.7% and HCMV antiviral 23.1.
Screening CC(=O)Nc1ccc(Nc2ccc3cc(S(=O)(=O)N4CCCCC4)ccc3n2)cc1 returned VACV Venus inh -8.7%, Lassa entry inh -3.7%[46.1 µM], VACV mCherry inh -14.8% and HCMV antiviral -4.6.
CN1CCc2c(sc(NC(=O)CS(=O)(=O)c3ccccc3)c2C(N)=O)C1 was read as MARV entry inh -0.7%[46.1 µM], HCV inh 9.9%, VACV Venus inh 2.6%, Lassa entry inh 13.3%, VACV mCherry inh -11.0% and HCMV antiviral -5.5.
For CCCCCCCNC1=CC(=O)CC(c2ccccc2)C1 (stereo not drawn) the results were MARV entry inh inconclusive, HCV inh inconclusive, Lassa entry inh inconclusive and HCMV antiviral -87.7*.
CCCCCOc1ccc(Cn2ccnc2)cc1[N+](=O)[O-] was read as MARV entry inh -13.7%, HCV inh 11.2µM*, Lassa entry inh 6.4% and HCMV antiviral inconclusive.
Screening O=C(Nc1ccc(Cl)cc1)C1CCCCN1S(=O)(=O)c1ccccc1 (stereo not drawn) returned MARV entry inh inconclusive, HCV inh inconclusive, VACV Venus inh 10µM*, Lassa entry inh -18.1%, VACV mCherry inh inconclusive and HCMV antiviral -100.7*.
`Cc1ccc(CNC(=O)CCCn2c(=O)c3ccccc3n(Cc3ccc(Cl)cc3)c2=O)cc1` gave MARV entry inh 0.3%[46.1 µM], VACV Venus inh -14.9%, Lassa entry inh 13.8%[46.1 µM], VACV mCherry inh -19.6% and HCMV antiviral 6.5.
Screening CSCc1nc2scc(-c3ccccc3)c2c(=O)[nH]1 returned MARV entry inh -11.5%[46.1 µM], HCV inh 18.6%, VACV Venus inh -20.7%, Lassa entry inh 6.4%[46.1 µM], VACV mCherry inh inactive and HCMV antiviral -24.1.
For O=C(NCCCN1CCN(c2ccccc2)CC1)c1nnc(Cc2ccc(F)cc2)o1 the results were VACV Venus inh -5.6%, Lassa entry inh 5.6%[46.1 µM], VACV mCherry inh -3.6% and HCMV antiviral -11.4.
`Cc1cc(C(=O)O/N=C(\N)c2ccc(C(C)(C)C)cc2)no1` gave HCV inh -26.3% and HCMV antiviral -69.4*.
Screening Cc1ccc(Nc2nc(C)cc(C)n2)c(C(=O)O)c1 returned VACV Venus inh -12.7%, Lassa entry inh 10.1%[46.1 µM], VACV mCherry inh -17.7% and HCMV antiviral 14.8.
For O=C(Nc1ccc(NC(=O)c2ccc(Cl)c(S(=O)(=O)N3CCOCC3)c2)cc1)c1ccccc1 the results were MARV entry inh inconclusive, HCV inh inconclusive, VACV Venus inh -19.7%, Lassa entry inh inconclusive, VACV mCherry inh -13.7% and HCMV antiviral -25.1.
COc1cc2c(-c3ccc4cc[nH]c4c3)c(-c3ccc(C#N)cc3)oc(=O)c2cc1OC was read as HCV inh 11.2µM*, VACV Venus inh inconclusive, VACV mCherry inh inconclusive and HCMV antiviral -30.1.
CCc1sc(Nc2cccc(C)c2)nc1-c1cc2cccc(OC)c2oc1=O was read as VACV Venus inh -14.3%, Lassa entry inh -7.0%[46.1 µM], VACV mCherry inh -10.1% and HCMV antiviral -8.9.
`CCOC(=O)C1=CC[C@@H](c2cccc(Br)c2)N(S(=O)(=O)c2ccc(F)cc2)[C@H]1c1cccc(Cl)c1` gave VACV Venus inh -8.7%, VACV mCherry inh inconclusive and HCMV antiviral -73.5*.
`CCOc1ccccc1C(=O)Nc1cccc2cccnc12` gave MARV entry inh inconclusive, HCV inh 11.2µM*, VACV Venus inh -17.5%, Lassa entry inh 4.4%[46.1 µM], VACV mCherry inh inactive and HCMV antiviral inconclusive.
Screening Cc1ccc(NC(=O)C2CCCN(C(=O)c3cnn(-c4ccc(F)cc4)c3-n3cccc3)C2)c(Cl)c1 (stereo not drawn) returned VACV Venus inh -20.5%, Lassa entry inh 12.8%[46.1 µM], VACV mCherry inh -22.3% and HCMV antiviral -2.8.
For O=C(NCC1CCCO1)c1c[nH]c2ccc(S(=O)(=O)Nc3cccc(C(F)(F)F)c3)cc2c1=O (stereo not drawn) the results were VACV Venus inh -6.1%, Lassa entry inh -1.9%[46.1 µM], VACV mCherry inh -1.2% and HCMV antiviral 47.9.
CCc1ccc(NC(=O)C2CCN(c3cc(C)nc4c(-c5ccc(Cl)cc5)c(C)nn34)CC2)cc1 was read as MARV entry inh -2.5%[46.1 µM], VACV Venus inh -4.0%, Lassa entry inh 3.6%[46.1 µM], VACV mCherry inh 0.0% and HCMV antiviral -22.6.
Cc1cc(C)c2cc(C#N)c(SCC(=O)Nc3cc(C)on3)nc2c1 was read as MARV entry inh 20.4%[46.1 µM], HCV inh -21.5%, VACV Venus inh -1.7%, VACV mCherry inh 0.1% and HCMV antiviral -60.6*.
CN(CCc1ccccc1)C(=O)c1ccc(NC(=O)Cc2ccc(NC(=O)C3CCCN(C(=O)CCc4ccccc4)C3)cc2)cc1 (stereo not drawn) was read as HCV inh 0.562µM*, VACV Venus inh inconclusive, VACV mCherry inh inconclusive and HCMV antiviral -70.8*.
For CC(=O)N1c2ccc(C)cc2Sc2c1ccc1ccccc21 the results were MARV entry inh inconclusive, HCV inh -9.9%, VACV Venus inh -7.0%, Lassa entry inh inconclusive, VACV mCherry inh -17.0% and HCMV antiviral -61.5*.
Screening Clc1ccc(-c2nnc(NC3=NCCCCC3)o2)cc1 returned MARV entry inh 1.64µM*, HCV inh inconclusive, Lassa entry inh inconclusive and HCMV antiviral inconclusive.
